Here are results for nine compounds from PubChem BioAssay AID624312 (National Center for Advancing Translational Sciences (NCATS), 2012).

Inconclusive results are not listed. The source made the active and inactive calls. Calls come from the whole dose curve; as a rule, active = well fitted inhibition curve with a large enough effect; inconclusive = small, poorly fitted or top-dose-only effect; inactive = no such curve, though single readings can be large or run the other way.

Peptidyl-prolyl cis-trans isomerase NIMA-interacting 1 (Homo sapiens), sequence (Q13526 whole entry, looked up, the tested form may be a part): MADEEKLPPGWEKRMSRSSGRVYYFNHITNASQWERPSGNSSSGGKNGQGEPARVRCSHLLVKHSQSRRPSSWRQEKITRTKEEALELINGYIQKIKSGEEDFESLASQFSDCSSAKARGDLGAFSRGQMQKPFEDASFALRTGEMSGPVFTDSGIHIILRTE

This assay deals with Peptidyl-prolyl cis-trans isomerase NIMA-interacting 1 (Homo sapiens) (UniProt Q13526). As to the kind of experiment: qHTS Assay to Find Inhibitors of Pin1: Hit Validation using Tamra Binding. The conditions noted are these: Pin1 Tamra-peptide displacement, fluorescence polarization, 10 min; series mostly up to 57.5 µM. From the text:
The unique chemical properties of Pro allow for the adoption of two completely distinct amide bond conformations (cis and trans). Peptidyl-prolyl cis/trans isomerases (PPIases) are evolutionary conserved enzymes that catalyze cis/trans isomerization of peptidyl-prolyl peptide bonds. Distinct from all other PPIases such as cyclophilins and FK506-binding proteins (FKBPs), Pin1 binds a subset of phos.Ser/Thr-Pro-containing proteins using its protein-targeting WW domain and isomerizes only specific phos.Ser/Thr-Pro bonds, which cannot be effectively catalyzed by other known PPIases. Pin1-catalyzed conformational regulation can control a spectrum of activities of many key regulators in diverse cellular processes such as cell growth, genotoxic and other stress responses, immune response, germ cell development, neuronal differentiation and survival. Pin1 has emerged as a novel molecular timer that modulates its multiple targets at various steps of a given cellular process to synergistically control the amplitude and duration of a cellular response or process. Importantly, Pin1 is tightly regulated by multiple levels and its deregulation has an important role in a growing number of pathological conditions, including cancer, Alzheimer's disease, aging, asthma and microbial infection, providing a potentially new therapeutic option. The goal of this screen is to find small-molecule inhibitors of Pin1 using a fluorescence polarization competition assay.In the primary screen, a HiFluor-488-labeled peptide binds to the active site of Pin1 and can be displaced by compounds. Compounds were screened as a concentration-titration series that ranged from 57 uM to 0.7 nM. To validate the hits using a different read-out, this Tamra binding assays was used against all the hits identified from the primary screen. NIH Molecular Libraries Probe Production Network [MLPCN] NIH Chemical Genomics Center [NCGC] MLPCN Grant: R03 DA031663 PI Name: Dr. Kun Ping Lu, Beth Israel Deaconess Medical Center
Briefly, 2 uL of Pin1 (all columns but column 3, which just receives buffer and serves as negative control) are dispensed into Greiner black solid bottom 1536-well assay plates. Compounds are then transferred via Kalypsys pin tool equipped with 1536-pin array (10 nl slotted pins, V&P Scientific, San Diego, CA). Following addition of compound, 2 uL of Tamra-probe in buffer (all columns) is added to initiate the binding reaction. The plates are then incubated at room temperature for 10 minutes. Finally, plates are transferred to a ViewLux high-throughput CCD imager (PerkinElmer), wherein end-point measurements of fluorescence polarization are acquired. All reagents are diluted in an assay buffer consisting of 10 mM Hepes, 10 mM NaCl, 1 mM DTT, 1% glycerol and 0.01% Tween-20.
`Cc1ccc2nc(-c3ccc(N=Nc4cc(S(=O)(=O)O)c5ccccc5c4O)cc3)sc2c1S(=O)(=O)O`: the Potency entry is “inactive”.
For `COc1ccc(S(=O)(=O)Nc2cc(Sc3ncn[nH]3)c(O)c3ccccc23)cc1`, the Potency entry is “inactive”.
The result for `CCCCCC(=O)Nc1cc(S(=O)(=O)O)cc2cc(S(=O)(=O)O)cc(O)c12` reads 2.39 µM (active); that for `O=S(=O)(O)c1cc(O)c2cc(Nc3ccccc3)ccc2c1`, 12 µM (active); that for `O=S(=O)(Nc1cc(Sc2ncn[nH]2)c(O)c2ccccc12)c1ccccc1`, “inactive”.
Consider `CC(=O)Nc1ccc(Nc2c3c4c(cccc4n(C)c2=O)C(=O)c2ccccc2-3)cc1`, for which the Potency result is “inactive”.
Next, `Nc1ccc2cccc(O)c2c1`: 26.9 µM (active); `O=S(=O)(O)c1ccc(O)c2cc(Nc3ccccc3)ccc12`: 3.01 µM (active).
Next, `COc1ccccc1Nc1ccc2c(O)cc(S(=O)(=O)O)cc2c1`: 7.57 µM (active).
